Experimental data: ChEMBL document CHEMBL4513216, “Probing the Open Global Health Chemical Diversity Library for Multistage-Active Starting Points for Next-Generation Antimalarials” (ACS Infect Dis, 2020)
The campaign covered roughly 68,000 compounds. About 2,700 (4%) showed an effect of 50% or more. The full list was thinned out, with strong results kept by preference.

Each molecule was assayed on Plasmodium berghei (assay: Screen against P. berghei liver stage (PbLuc), transformed with Luciferase, at 2uM). Conditions: tested at 2 uM.
Format: functional, HepG2

| Compound | INHIBITION |
| --- | --- |
| Cc1cc(NCCC(=O)NC(C)C)nc(-c2ccncc2)n1 | -1.96% |
| CC(C)c1noc(-c2ccc(NC(=O)NCC(O)C(C)C)cc2)n1 (configuration not stated) | -10.44% |
| Cc1ccc(OCCNC(=O)C(C)n2cncn2)cc1 (configuration not stated) | 42.11% |
| CC(C)c1cc(C(=O)N2CCC3(CCc4ccccc4C(=O)N3)C2)on1 (configuration not stated) | 9.9% |
| Cc1nc(NCc2ccccn2)c2c(n1)c(C)nn2C | -40.15% |
| Cc1cc(=O)n2ncnc2n1CC(O)c1ccccc1Cl (configuration not stated) | 5.36% |
| COc1ccc(F)cc1C(=O)C1CCCN(Cc2ccc(C)s2)C1 (configuration not stated) | 49.02% |
| CCS(=O)(=O)N1CCc2ccc(NC(=O)Nc3ccccc3)cc21 | 20.38% |
| COCC(NC(=O)c1ccco1)c1cccc(C(F)(F)F)c1 (configuration not stated) | 39.45% |
| Cc1nc(C(=O)N2CCCCC2)nn1-c1ccccc1Cl | 60.09% |
| CC(C)N(C)S(=O)(=O)N1CCCC1CC(=O)c1cccs1 (configuration not stated) | 2.71% |
| CN1CCC(N(C)C[C@H]2CC[C@@H](Cc3cccc(O)c3)O2)CC1 | -66.38% |
| COc1nc2c(cc1C(=O)N1CCCOC(CN3CCCC3)C1)CCC2 (configuration not stated) | -8.45% |
| CCC(C)(C)NC(=O)CN1C=Nc2ccccc2S1(=O)=O | 51.94% |
| Cc1ccc2nc(C)cc(C(=O)NC(C)c3nnn[nH]3)c2c1 (configuration not stated) | -67.78% |
| O=c1c(S(=O)(=O)N2CCCC2)cccn1Cc1ccccc1Cl | 52.89% |
| Cc1noc(-c2ccc(N3CCC(C(=O)N4CCCC4)CC3)nc2)n1 | 51.96% |
| Cn1nc(CC(C)(C)C)cc1NC(=O)c1ccc2[nH]nnc2c1 | 16.95% |
| Cc1cc(C)n(NC(=O)c2ccc(Cl)cc2Cl)c(=O)c1 | -3.05% |
| CCC(C)(CNC(=O)Nc1nncs1)N1CCOCC1 (configuration not stated) | -42.64% |
| COc1ccc(C[C@H]2CN(C(=O)c3cc(C)no3)CC[C@H]2OC)cc1 | 51.26% |
| Cc1nonc1CN(C)Cc1nc(-c2ccccc2Cl)oc1C | 51.96% |
| COc1ccccc1OC1(C(=O)O)CCN(c2ncnc(C)c2C)CC1 | 60.13% |
| CCC1(c2ccc(NS(=O)(=O)N(C)C)cc2)CCC(=O)NC1=O (configuration not stated) | -11.81% |
| CC(=O)N1CCCN(C(=O)c2cnc(OC(C)C)c(Cl)c2)CC1 | 31.51% |
| COc1ccc2c(OCC(=O)NCC(F)(F)F)ccnc2c1 | -26.08% |

| Compound | INHIBITION |
| --- | --- |
| O=S(=O)(c1c(Cl)nc2sccn12)N1CCCC2(CCNC2)C1 (configuration not stated) | 12.83% |
| O=C(c1ccoc1)N1CCC2(C1)CN(c1ncccn1)C2 | 25.43% |
| Cn1cc(C(=O)Nc2cccc(F)c2)ccc1=O | -66.38% |
| Cc1nc2n(n1)CC(Nc1nc(C(F)(F)F)nc3ccccc13)CC2 (configuration not stated) | 19.12% |
| COCCN1CCc2ncnc(-c3ccccc3)c2CC1 | 39.44% |
| Cc1csc(CN2CC[C@H]3C[C@H](c4nc(C)no4)O[C@@H]3C2)n1 | 18.32% |
| NCc1cnc(Nc2ccccc2)nc1 | 16.87% |
| Cc1nn(-c2ccccc2)cc1C(=O)N1CCCN2CCCC2C1 (configuration not stated) | 20.11% |
| COc1ccnc(N2CCN(C(=O)Cc3ccsc3)CC2)n1 | 25.61% |
| Cc1cncc(C(=O)N2CCC3(CCCN(c4nncs4)C3)C2)c1 (configuration not stated) | -39.92% |
| COc1c(C2CCCN2Cc2nccn2C)c(C)nn1C (configuration not stated) | 56.47% |
| CC(=O)N1CCC(CCNC(C)c2cc(C)cc(C)c2)CC1 (configuration not stated) | 8.03% |
| Cn1cc(C(=O)CC2CCCN2C(=O)c2ccc(Cl)cn2)cn1 (configuration not stated) | 24.55% |
| CNS(=O)(=O)c1cccc(C(C)NCc2ccccc2)c1 (configuration not stated) | 12.75% |
| Fc1cnc(N2C[C@@H]3C[C@@H](c4nc(C5CC5)cs4)O[C@@H]3C2)nc1 | 3.53% |
| CCOc1ccc(S(=O)(=O)NCCc2ccc(N(C)C)cc2)cc1F | 21% |
| Cc1ccc(C)c(CC(=O)NC2CCCS(=O)(=O)C2)c1 (configuration not stated) | 57.75% |
| c1cnc(N2CCC3(CCN(Cc4cccnc4)CC3)CC2)nc1 | 45.82% |
| O=C(NC1CCCC1)O[C@H]1COCCN(c2nc3ccccc3s2)C1 | 51.26% |
| Cc1cccc(-n2cc(C(=O)N3CCCC(n4cccn4)C3)nn2)c1 (configuration not stated) | 58.53% |
| CC1c2ncc(Cn3cncn3)n2CCN1C(=O)c1ccccn1 (configuration not stated) | 23.97% |
| CC(C)c1noc(CCCC(=O)N2CCN(C)CC2c2ccccc2)n1 (configuration not stated) | 14.63% |
| Cc1cc(N(C)CCC(O)c2ccccc2)n2nccc2n1 (configuration not stated) | 26.35% |
| Cc1ccc(N(C)CC(O)COCc2ccccc2F)c(C)c1 (configuration not stated) | 25.92% |
| Cc1ccc(CNC(C)c2ccc3[nH]c(=O)[nH]c3c2)s1 (configuration not stated) | 74.87% |
| CN(C)CC(=O)NC1CC(C)(C)Cc2nc(C(C)(C)C)ncc21 (configuration not stated) | 68.39% |

| Compound | INHIBITION |
| --- | --- |
| CN1CCN(CC2(O)CCN(C(=O)CCc3ccccc3F)C2)CC1 (configuration not stated) | -20.27% |
| CCCn1nccc1NC(=O)CN1CCC[C@H]1CO | 13.53% |
| CCC1(C(=O)O)CCCN(C(=O)c2ccc(O)c(Cl)c2)C1 (configuration not stated) | -2.86% |
| CC(C)NC(=O)N1CCC2(CC1)C(=O)NCCN2Cc1ccccc1 | 5.69% |
| c1ccc(Cn2ccnc2CNCC2CCCN2c2cccnn2)cc1 (configuration not stated) | 11.2% |
| COc1ccc(CNc2c(C)nn(C(C)C)c2C)cc1OC | -4.19% |
| Cc1nccn1C1CCCN(C(=O)c2ccc3c(c2)COC3)C1 (configuration not stated) | 23.92% |
| COc1ccccc1C(O)CNCc1c(C(C)C)nn(C)c1N(C)C (configuration not stated) | 63.95% |
| COCC1CN(Cc2ccoc2)Cc2nn(C)cc21 (configuration not stated) | 17.69% |
| COc1ncccc1NC(=O)N1CCCC1c1cc(C)no1 (configuration not stated) | 29.19% |
| Cc1ccc2c(c1)c(CNC(=O)C1CCN(C(=O)C3CC3)CC1)nn2C | -13.72% |
| O=C1Nc2ccccc2CNC12CCN(CC1CCCC1)CC2 | -7.08% |
| CNC(=O)COC1COC2(CCN(c3ccc(C)nn3)CC2)C1 (configuration not stated) | -37.31% |
| Fc1ccc(CN2CCC(c3nccnc3-n3ccnc3)CC2)cc1 | 16.87% |
| COc1cccc(OCC(=O)NS(=O)(=O)c2ccc(Br)s2)c1 | -4.22% |
| CNc1cccc(C2CCCN(C(=O)c3cnccn3)C2)n1 (configuration not stated) | 36.98% |
| Cn1cc(N2C(=O)CC[C@@H]3[C@H]2CCN3CCc2ccccc2)cn1 | -18.2% |
| CC(C#N)CNS(=O)(=O)c1ccc(F)c(Br)c1 (configuration not stated) | -27.36% |
| CC(=O)N(Cc1noc(C)n1)C1CCN(CC(=O)N(C)C2CC2)C1 (configuration not stated) | -3.97% |
| COc1ccc2cnn(CC(=O)NC3CCCC3)c(=O)c2c1OC | 45.14% |
| Cc1cc(-c2cnc(C(C)C)nc2CN(C)C(=O)c2ccccn2)on1 | 56.57% |
| Cn1c(=O)oc2cc(Nc3ncc(C#N)cc3Cl)ccc21 | 53.13% |
| COCCCNC(=O)CN(C)C(C)c1nc(C)no1 (configuration not stated) | 35.5% |
| CC(NCc1cn(CCC(N)=O)c2ccccc12)c1nncn1C (configuration not stated) | -81.84% |
| Cc1cnn(C2CCCN(C(=O)c3ccc(NC4CC4)nc3)C2)c1 (configuration not stated) | 72.31% |
| CCOc1cc(C)nc(N2CCN(C(=O)c3csnn3)CC2)n1 | -14.16% |

| Compound | INHIBITION |
| --- | --- |
| c1ccc(-c2nnn3c2COC(CNCC2CC2)C3)cc1 (configuration not stated) | 14.48% |
| COc1cc(N2CCC3(CCN(Cc4nccs4)CC3)C2)ncn1 | 7.71% |
| O=C(N1CCCC1)N1C[C@@H]2CCNC[C@@H]21 | 32.05% |
| Cc1cc(-n2nc(C3CC3)nc2-c2csnn2)ccn1 | -77.53% |
| Cc1ncc(C(=O)N2CCCC2(C)C(=O)N2CCOCC2)c(C)n1 (configuration not stated) | -14.73% |
| Cc1nc(C)n(CC2CN(CCc3ccccc3Cl)CCO2)n1 (configuration not stated) | -7.08% |
| CCN(C)C[C@@H]1CN(C(=O)c2cc(C(F)(F)F)n[nH]2)C[C@@H]1CO | 51.9% |
| Cc1nc(CN2C[C@@H]3CCCO[C@@H]3[C@H](N(C)C(C)C)C2)cs1 | -20.01% |
| O=C(NCCn1ccc(-c2ccncc2)n1)C1CC1 | -19.3% |
| Cc1ccc(C(=O)N2CCc3ccc(=O)n(CCN(C)C)c3CC2)o1 | 5.77% |
| Fc1cccc2ncnc(NCCCc3ccncc3)c12 | 54.3% |
| O=C(NCC1(Sc2ccccc2)CC1)c1ccc(=O)[nH]n1 | -5.26% |
| COc1ccccc1OCCNCc1c(C(C)C)nn(C)c1N(C)C | 7.64% |
| CC(Cn1ccnc1)NC(=O)NCc1cccnc1OC1CCCC1 (configuration not stated) | 8.42% |
| Cc1cnn(CC2CN(Cc3nc4ccccc4s3)CCO2)c1 (configuration not stated) | 53.98% |
| Cc1cccc(C(C(=O)NCCCc2nnc3ccccn23)N(C)C)c1 (configuration not stated) | -0.59% |
| Cc1ccc2nc(C3CCCN3Cc3csc(C)n3)[nH]c2c1 (configuration not stated) | 29.53% |
| Cn1c(-c2cc3n(n2)CCCN(CC(=O)O)C3)nc2ccccc21 | -15.71% |
| Cc1ncsc1C(=O)N(C)Cc1ccc(Br)o1 | -21.99% |
| COc1cc(CCC(=O)NC(C)(C)C)ccc1OCC(F)(F)F | -1.02% |
| CC(C)CCN1C[C@@H]2C[C@H](C(=O)Nc3cccnc3)[C@H](C1)O2 | 26.76% |
| Cc1ccc(N2CC3(COCCN(Cc4ccccn4)C3)OCC2=O)s1 (configuration not stated) | 40% |
| COc1cc(C)nc(N2CCN(C(=O)CCc3ccsc3)CC2)n1 | 1.77% |
| CCn1nc(C)c(NC(=O)CN2CCC(c3ccccc3Cl)C2)c1C (configuration not stated) | 50.9% |
